The text below walks through data of PubChem BioAssay (Tox21).

Experiment [1] in a line: qHTS assay for identifying genotoxic compounds that show differential cytotoxicity against isogenic chicken DT40 cell lines with known DNA damage response pathways - wild type cell line (AID 743012). Note: nearly all actives have a fitted effect of over 60% in size. Note: potency is the fitted concentration of half-maximal effect. The procedure, abridged: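 Endpoint: CellTiter-Glo luminescence, 30 min RT. Cells: wild type DT40, 300/well. Exposure: compounds in DMSO, 40 h, 37 C/5% CO2, after ~0.5 h pre-incubation.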

Experiment [2] is described as follows: qHTS assay for identifying genotoxic compounds that show differential cytotoxicity against isogenic chicken DT40 cell lines with known DNA damage response pathways - Rev3 mutant cell line (AID 743014). Note: nearly all actives have a fitted effect of over 55% in size. Note: potency is the fitted concentration of half-maximal effect.
The nature of experiment [3]: qHTS assay for identifying genotoxic compounds that show differential cytotoxicity against isogenic chicken DT40 cell lines with known DNA damage response pathways - Rad54/Ku70 mutant cell line (AID 743015). Note: nearly all actives have a fitted effect of over 60% in size. Note: potency is the fitted concentration of half-maximal effect.
A short description of experiment [4]: qHTS assay to identify small molecule antagonists of the androgen receptor (AR) signaling pathway - cell viability counter screen (AID 743033; note: nearly all actives have a fitted effect of over 45% in size; note: potency is the fitted concentration of half-maximal effect).
The nature of experiment [5]: qHTS assay to identify small molecule antagonists of the androgen receptor (AR) signaling pathway using the MDA cell line - cell viability counter screen (AID 743041; note: nearly all actives have a fitted effect of over 45% in size; note: potency is the fitted concentration of half-maximal effect). The procedure, abridged:
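Cytotoxicity counter screen: MDA-kb2 AR-luc cells, compound + R1881, 16 h, 37C, 0% CO2; CellTiter-Fluor added at 15.5 h, fluorescence read after 30 min.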

Experiment [6] in a line: qHTS assay to identify small molecule antagonists of the thyroid receptor (TR) signaling pathway - cell viability counter screen (AID 743064). Note: nearly all actives have a fitted effect of over 50% in size. Note: potency is the fitted concentration of half-maximal effect. The procedure, abridged: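 In rat pituitary GH3.TRE-Luc reporter cells co-exposed to compound and 1 nM T3 for 23.5 h, cytotoxicity was assessed with CellTiter-Fluor in the same wells, read by fluorescence.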
A short description of experiment [7]: qHTS assay to identify small molecule antagonists of the thyroid receptor (TR) signaling pathway (AID 743065). Note: nearly all actives have a fitted effect of over 55% in size. Note: potency is the fitted concentration of half-maximal effect. In outline:
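GH3.TRE-Luc rat pituitary cells (two TREs driving luciferase) were dosed with compound, then stimulated with 1 nM T3 (final) for 23.5 h at 37 C. ONE-Glo luminescence was the read-out, with CellTiter-Fluor fluorescence as the cytotoxicity counter-screen.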

Experiment [8] has as its system thyroid hormone receptor (rat, GH3 cells). In words: qHTS assay to identify small molecule agonists of the thyroid receptor (TR) signaling pathway (AID 743066; calls by dose curve).
Experiment [9] is described as follows: qHTS assay to identify small molecule antagonists of the estrogen receptor alpha (ER-alpha) signaling pathway - cell viability counter screen (AID 743074; calls by dose curve;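 note: HEK293 cells carrying ER-alpha-UAS-bla reporter stimulated with 17beta-estradiol; nearly all actives have a fitted effect of over 45% in size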; note: potency is the fitted concentration of half-maximal effect).
Experiment [10] in a line: qHTS assay to identify small molecule antagonists of the estrogen receptor alpha (ER-alpha) signaling pathway using the BG1 cell line - cell viability counter screen (AID 743081).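 Note: compound given together with 17beta-estradiol as the ER stimulus; nearly all actives have a fitted effect of over 45% in size.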 Note: potency is the fitted concentration of half-maximal effect.
A further experiment addresses Aromatase (Homo sapiens) (UniProt P11511). In words: qHTS assay to identify aromatase inhibitors (AID 743083). Note: nearly all actives have a fitted effect of over 55% in size. Note: potency is the fitted concentration of half-maximal effect.
Experiment [11] concerns the target Estrogen receptor (Homo sapiens) (UniProt P03372). In words: qHTS assay to identify small molecule agonists of the estrogen receptor alpha (ER-alpha) signaling pathway (AID 743075; calls by dose curve;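 note: HEK293 GripTite cells with ER-alpha and UAS-driven beta-lactamase reporter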; note: potency is the fitted concentration of half-maximal effect). As to conditions: HEK293 ER-alpha-UAS-bla, beta-lactamase FRET ratio, 18 h; activation: at 70.1 µM (top of the series).
Experiment [12] addresses Androgen receptor (Homo sapiens) (UniProt P10275). In words: qHTS assay to identify small molecule agonists of the androgen receptor (AR) signaling pathway using the MDA cell line (AID 743040; note: nearly all actives have a fitted effect of over 20% in size; note: potency is the fitted concentration of half-maximal effect). In outline:
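Luciferase read-out, ONE-Glo, 30 min RT. Cells: MDA-kb2 AR-luc, MMTV promoter with AR and GR response elements. Compound exposure 16 h, 37C, 0% CO2, after 5 h pre-incubation. qHTS agonist mode.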

For experiment [13] the target is unchanged. In words: qHTS assay to identify small molecule antagonists of the androgen receptor (AR) signaling pathway using the MDA cell line (AID 743042; note: nearly all actives have a fitted effect of over 55% in size; note: potency is the fitted concentration of half-maximal effect). In outline:
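MDA-kb2 breast carcinoma cells carrying MMTV-luciferase (AR/GR responsive) were co-treated with compounds and the agonist R1881 for 16 h at 37C. Inhibition read as ONE-Glo luminescence; CellTiter-Fluor fluorescence measured in parallel for cytotoxicity.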

A short description of experiment [14]: qHTS assay to identify small molecule antagonists of the estrogen receptor alpha (ER-alpha) signaling pathway using the BG1 cell line (AID 743080; calls by dose curve;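 note: BG1 cells stimulated with 17beta-estradiol alongside compound; nearly all actives have a fitted effect of over 25% in size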; note: potency is the fitted concentration of half-maximal effect). The procedure, abridged:
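After 5 days in phenol-red-free 10% charcoal-stripped FBS medium, BG1-Luc-4E2 cells were seeded, left 24 h at 37 C, co-treated with compounds and 17beta-estradiol for 21.5 h, then assayed for viability and luciferase.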

In experiment [15] the target is Androgen receptor (Homo sapiens) (UniProt P10275). In words: qHTS assay to identify small molecule agonists of the androgen receptor (AR) signaling pathway (AID 743036; active = well fitted activation curve with a large enough effect in the signal ratio in the repeat runs, with a control signal flat, not every such curve was filed as active; inconclusive = weak or mixed curves, or effect the other way; inactive = no such curve, though single readings can be large or run the other way; the % refers to the signal ratio). In outline: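 Cell-based FRET reporter assay: HEK293 line with a UAS-beta-lactamase construct, compounds added in DMSO, 16 h exposure at 37C, then 2 h substrate step at room temperature and fluorescence intensity read.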
Androgen receptor (Homo sapiens), sequence (P10275 whole entry, looked up): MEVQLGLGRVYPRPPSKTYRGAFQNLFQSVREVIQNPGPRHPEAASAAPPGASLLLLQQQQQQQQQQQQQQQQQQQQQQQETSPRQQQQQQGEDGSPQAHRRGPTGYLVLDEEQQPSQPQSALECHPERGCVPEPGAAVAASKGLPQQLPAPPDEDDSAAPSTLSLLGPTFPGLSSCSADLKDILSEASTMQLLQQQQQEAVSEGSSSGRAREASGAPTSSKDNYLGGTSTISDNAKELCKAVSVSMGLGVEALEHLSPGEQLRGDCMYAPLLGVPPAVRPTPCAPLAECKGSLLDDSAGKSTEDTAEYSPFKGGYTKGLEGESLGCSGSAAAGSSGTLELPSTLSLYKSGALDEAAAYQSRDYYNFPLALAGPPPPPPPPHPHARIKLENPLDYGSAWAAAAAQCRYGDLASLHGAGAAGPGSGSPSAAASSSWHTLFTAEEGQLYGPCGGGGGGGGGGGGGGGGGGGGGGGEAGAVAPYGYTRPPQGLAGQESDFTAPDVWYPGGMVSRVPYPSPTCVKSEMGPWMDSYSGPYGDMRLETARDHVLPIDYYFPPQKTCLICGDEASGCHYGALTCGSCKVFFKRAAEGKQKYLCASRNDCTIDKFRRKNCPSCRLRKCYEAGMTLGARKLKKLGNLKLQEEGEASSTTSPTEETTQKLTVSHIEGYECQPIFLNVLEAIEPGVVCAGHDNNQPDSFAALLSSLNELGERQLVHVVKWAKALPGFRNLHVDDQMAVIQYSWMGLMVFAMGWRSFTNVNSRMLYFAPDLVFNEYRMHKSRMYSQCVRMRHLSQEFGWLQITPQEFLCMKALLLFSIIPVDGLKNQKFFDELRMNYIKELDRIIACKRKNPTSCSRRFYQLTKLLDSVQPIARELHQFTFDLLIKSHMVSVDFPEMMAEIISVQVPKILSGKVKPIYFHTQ

Experiment [16] addresses Estrogen receptor (Homo sapiens) (UniProt P03372). In words: qHTS assay to identify small molecule agonists of the estrogen receptor alpha (ER-alpha) signaling pathway using the BG1 cell line (AID 743079). Note: potency is the fitted concentration of half-maximal effect; nearly all actives have a fitted effect of over 20% in size. As to conditions: BG1Luc4E2 cells, ERE-luciferase agonist, 22 h.
In experiment [17] the target is Androgen receptor (Homo sapiens) (UniProt P10275). In words: qHTS assay to identify small molecule antagonists of the androgen receptor (AR) signaling pathway (AID 743035; active = well fitted inhibition curve with a large enough effect in the signal ratio in the repeat runs, not every such curve was filed as active; inconclusive = weak or mixed curves, or effect the other way; inactive = no such curve, though single readings can be large or run the other way; the % refers to the signal ratio; note: potency is the fitted concentration of half-maximal effect). The procedure, abridged: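 R1881 agonist challenge of a HEK293 UAS-beta-lactamase AR reporter line in the presence of compound (16 h, 37C); signal taken as FRET fluorescence after 2 h with LiveBLAzer B/G substrate at room temperature.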

Values joined by “and” are separate entries in the source; they are usually repeats but may differ in a detail not shown here. Identical values can stand only once. The source holds several records for some structures; these can differ, active in one and inactive in another. Active and inactive are the calls of the source. Unless noted, calls come from the whole dose curve; as a rule, active = well fitted curve in the direction sought with a large enough effect in the repeat runs; inconclusive = weak or mixed curves; inactive = no such curve, though single readings can be large; an effect the other way counts as inactive or inconclusive.

Aromatase (Homo sapiens), sequence (P11511 whole entry, looked up): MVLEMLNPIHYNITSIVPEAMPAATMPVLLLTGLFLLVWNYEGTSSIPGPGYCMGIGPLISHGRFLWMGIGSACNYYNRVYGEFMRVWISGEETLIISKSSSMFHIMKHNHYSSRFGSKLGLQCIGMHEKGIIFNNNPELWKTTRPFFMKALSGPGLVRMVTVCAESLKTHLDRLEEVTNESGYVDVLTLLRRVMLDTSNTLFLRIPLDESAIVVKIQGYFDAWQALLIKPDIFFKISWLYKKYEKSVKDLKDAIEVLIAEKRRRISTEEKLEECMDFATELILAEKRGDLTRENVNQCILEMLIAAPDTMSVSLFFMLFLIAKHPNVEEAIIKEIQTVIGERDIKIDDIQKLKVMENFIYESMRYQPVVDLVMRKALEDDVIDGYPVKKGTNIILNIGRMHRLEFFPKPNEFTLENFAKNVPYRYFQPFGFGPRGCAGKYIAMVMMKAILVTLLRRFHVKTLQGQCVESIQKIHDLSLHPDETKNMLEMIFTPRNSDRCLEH
Estrogen receptor (Homo sapiens), sequence (P03372 whole entry, looked up): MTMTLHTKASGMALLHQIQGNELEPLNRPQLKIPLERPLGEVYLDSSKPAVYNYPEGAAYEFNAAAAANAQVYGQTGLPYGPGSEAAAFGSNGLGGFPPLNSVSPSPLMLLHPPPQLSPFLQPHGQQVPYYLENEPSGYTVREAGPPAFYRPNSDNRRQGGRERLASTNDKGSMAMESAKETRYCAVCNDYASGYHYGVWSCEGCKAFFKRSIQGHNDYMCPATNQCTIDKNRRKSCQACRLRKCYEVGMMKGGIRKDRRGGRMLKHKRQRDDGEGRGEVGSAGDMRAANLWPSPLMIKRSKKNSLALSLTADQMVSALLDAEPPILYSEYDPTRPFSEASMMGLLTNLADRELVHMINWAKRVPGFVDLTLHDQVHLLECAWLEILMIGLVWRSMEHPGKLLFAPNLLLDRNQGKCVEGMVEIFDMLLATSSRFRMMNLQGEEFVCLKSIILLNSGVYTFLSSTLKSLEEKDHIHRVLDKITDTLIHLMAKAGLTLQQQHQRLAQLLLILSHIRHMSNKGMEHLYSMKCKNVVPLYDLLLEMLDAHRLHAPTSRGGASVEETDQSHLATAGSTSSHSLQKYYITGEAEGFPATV

Consider `O=C(O)c1c(Cl)cccc1Cl`, for which the Potency entry in [1], in experiment [2], in experiment [3], in [4], in experiment [5] and in experiment [6] was “inactive” throughout. Moreover, the Potency result (in [7]; in experiment [8]; in [9]; in [10]; in the experiment with Aromatase (Homo sapiens)) was “inactive” each time.

With `CC(C)(C)c1ccc(C(=O)CCCN2CCC(OC(c3ccccc3)c3ccccc3)CC2)cc1`, the Potency was 4.22 µM (active) in [1]; 5.31 µM (active) in [2]; 5.96 µM (active) in experiment [3]; 11.9 µM (active) in experiment [6]; 13.3 µM (active) in [7]; 23.9 µM (active) in experiment [9]. For the same compound, the Potency entry (in experiment [4]; in the experiment with Aromatase (Homo sapiens)) was “inactive” in each case.

Take `O=C(Nc1cccc(C(F)(F)F)c1)c1cc(Br)cc(Br)c1O`: the Potency in [1] is 5.31 µM (active) and 6.11 µM (active); in [2] it was 5.96 µM (active) and 7.7 µM (active); in experiment [4], 4.25 µM (active) and 4.36 µM (active); in experiment [6], 5.96 µM (active) and 2.43 µM (active); in experiment [7], 2.98 µM (active) and 1.09 µM (active); in experiment [9], 1.34 µM (active) and 977 nM (active). Also, the Potency in the experiment with Aromatase (Homo sapiens) is 11.9 µM (active) and 4.86 µM (active). Moreover, in experiment [11], the Potency entry is “inactive”.

On to `Oc1cccc(-c2c3nc(c(-c4cccc(O)c4)c4ccc([nH]4)c(-c4cccc(O)c4)c4nc(c(-c5cccc(O)c5)c5ccc2[nH]5)CC4)C=C3)c1`, for which the Potency in [1] is 29.8 µM (active); in experiment [2], 29.8 µM (active); in experiment [3] it was 26.6 µM (active); in experiment [4], “inactive and 23.9 µM (active)”; in experiment [5], 23.7 µM (active); in experiment [6], 11.9 µM (active) and 10.6 µM (active). Moreover, the Potency in [7] was 8.41 µM (active) and 7.5 µM (active); in experiment [10], 9.44 µM (active) and 11.9 µM (active); with Aromatase (Homo sapiens), “inactive and 26.6 µM (active)”. The Potency entry in experiment [12], in experiment [13], in [11] and in experiment [14] was “inactive” in each case.

Take `CCCCc1oc2ccc(NS(C)(=O)=O)cc2c1C(=O)c1ccc(OCCCN(CCCC)CCCC)cc1`: the Potency in [1] was 9.44 µM (active); in [2], 13.3 µM (active); in [3], 18.8 µM (active); in experiment [4], 21.3 µM (active); in [6] it was 10.6 µM (active); in [7] it was 11.9 µM (active). For the same compound, the Potency with Aromatase (Homo sapiens) was 29.8 µM (active).

With `CCCCC(CC)COC(=O)c1ccccc1C(=O)O` (stereo not drawn), the Potency result in [4], in experiment [6] and in experiment [8] was “inactive” throughout.

With `Cc1ccc(O)c(C(C)(C)C)c1`, the Potency in experiment [1] is 27.3 µM (active) and inactive; in [2] it was 13.7 µM (active); in [3], 15.3 µM (active); in experiment [4], 15.5 µM (active); in experiment [6], 17.2 µM (active) and inactive; in [10] it was 61 µM (active) and inactive. Also, the Potency with Aromatase (Homo sapiens) is 15.3 µM (active) and inactive. Further, the Potency entry in [8] was “inactive”.

Regarding `CCN(CC)CCNC(=O)c1c(C)[nH]c(/C=C2\C(=O)Nc3ccc(F)cc32)c1C`, the Potency in experiment [1] was 5.96 µM (active); in [2], 9.44 µM (active); in experiment [3] it was 7.5 µM (active); in [6] it was 26.6 µM (active); in [10], 9.44 µM (active). Further, the Potency result in experiment [4], in experiment [5] and in [9] was “inactive” throughout.

With `CCCCCCOC(=O)c1ccc(O)cc1`, the Potency in experiment [1] was 21.7 µM (active) and inactive; in [2] it was 48.6 µM (active); in experiment [3] it was 48.6 µM (active); in [11], 49 µM [inconclusive] (active) and 24.5 µM [inconclusive] (active); in experiment [16] it was 5.45 µM (active) and 17.2 µM (active). Further, the Potency result in experiment [4], in experiment [15], in experiment [12], in experiment [5], in experiment [13] and in [6] was “inactive” each time. The Potency entry in experiment [7], in experiment [8], in experiment [9] and in experiment [10] was “inactive” throughout.

Take `CCCC(=O)OC[C@@H](OC(=O)CCC)[C@@H](OC(=O)CCC)[C@H](Cn1c2nc(=O)[nH]c(=O)c-2nc2cc(C)c(C)cc21)OC(=O)CCC`: the Potency in experiment [1] is 11.9 µM (active); in [2], 13.3 µM (active); in experiment [3], 10.6 µM (active); in experiment [12], 5.31 µM (active); in experiment [13], 23.7 µM (active); in experiment [14], 29.8 µM (active). The Potency result (in experiment [4]; in [17]; in [8]; in experiment [9]; in experiment [11]; with Aromatase (Homo sapiens)) was “inactive” each time.

With `c1cc(C(c2ccc(OCC3CO3)cc2)c2ccc(OCC3CO3)cc2)ccc1OCC1CO1` (stereo not drawn), the Potency in experiment [1] was 24.3 µM (active); in experiment [2], 0.969 µM (active); in experiment [6], 17.2 µM (active); in experiment [7], 12.2 µM (active); in the experiment with Aromatase (Homo sapiens) it was 68.6 µM (active). Also, the Potency result in experiment [12], in experiment [5], in experiment [9], in [11], in experiment [14] and in [10] was “inactive” each time.

Turning to `CN(C)C(=O)C1(N2CCCCC2)CCN(CC[C@@]2(c3ccc(Cl)c(Cl)c3)CN(C(=O)c3ccccc3)CCO2)CC1`, the Potency in [1] is 7.19 µM (active); in [2] it was 8.07 µM (active); in experiment [3], 5.71 µM (active); in experiment [4], 16.2 µM (active); in experiment [13] it was 28.6 µM (active); in [6] it was 5.09 µM (active). Moreover, the Potency was 4.54 µM (active) in experiment [7], 51.3 µM (active) in [9], 64.1 µM (active) in experiment [10] and 40.4 µM (active) with Aromatase (Homo sapiens). Moreover, the Potency result in experiment [12] is “inactive”.

Turning to `[Cl][Au]([Cl])[Cl]`, the Potency in [1] was 13.7 µM (active); in experiment [2] it was 12.2 µM (active); in experiment [3], 13.7 µM (active); in experiment [4] it was 21.9 µM (active); in experiment [5], 48.6 µM (active); in experiment [6], 3.86 µM (active). Moreover, the Potency with Aromatase (Homo sapiens) is 24.3 µM (active).

Consider `CCCCN(CCCC)c1ccc(C(=O)c2ccccc2C(=O)O)c(O)c1`, for which the Potency result in [2], in experiment [4], in experiment [12], in experiment [5], in [8] and in experiment [10] was “inactive” throughout. For the same compound, the Potency result with Aromatase (Homo sapiens) was “inactive”. The Potency is 39.3 µM (active) in experiment [17], 55 µM (active) in experiment [6], 55 µM (active) in experiment [7] and 49.4 µM (active) in [9].
